# Measurements as given in PubChem BioAssay AID1745847 (National Center for Advancing Translational Sciences (NCATS), 2022).
# Among all 2,100 compounds or so, about 670 (32%) were called active. Another 50% or so got no clear call; they are omitted. Some of the results follow. Unmarked numbers belong to inactive results. Calls follow the shape of the dose curve; as a rule, active = well fitted inhibition curve with a large enough effect; inconclusive = small, poorly fitted or top-dose-only effect; inactive = no such curve, though single readings can be large or run the other way.
# Experiment: CMV-Luciferase Counterscreen for Inhibitors of ATXN expression; also: nearly all actives have a fitted effect of over 55% in size
# Settings: HEK-293 CMV-luciferase reporter, luminescence, 24 h; series mostly up to 57.5 µM; activity change, negative = inhibition: at the top concentration
# Source text: PI: Daniel Scoles Ph.D. University of Utah School of Medicine, Salt Lake City, Utah MLPCN Grant: NS073009 Spinocerebellar ataxia type 2 (SCA2) is a multisystem neurodegenerative disease caused by a dominantly acting mutation leading to expansion of a polyQ domain in the ataxin-2 protein (ATXN2). SCA2 patients develop progressive ataxia and later lose function in other neuronal systems. Prominent parkinsonian signs develop in some patients. Like many neurodegenerative disorders, no symptomatic or disease-modifying treatments are known. The primary objective of the proposed research is to identify compounds inhibiting ATXN2 expression and to test them for efficacy in SCA2 mouse models. We have developed a cell-based assay paired with an in vivo mouse model using identical luciferase expression constructs. This approach takes advantage of an ATXN2-luciferase transgene, with the luciferase gene flanked by the upstream and downstream portions of the ATXN2 gene. Here we describe a 5-7 dose quantitative high thoroughput screen (qHTS) for compounds lowering ATXN2 expression. We screened the NIH Molecular Libraries Small Molecule Repository (MLSMR) and NCGC's mechanistically annotated (MIPE) and drug repurposing (NPC) collections of compounds for lowering expression of an ATXN2-luciferase reporter in HEK-293 cells. The assay is a multiplexed cell viability assay to ensure target reduction in the absence of cytotoxicity. Secondary qHTS assays included a CMV-luciferase reporter expressed in HEK-293 cells as well as a biochemical assay using recombinant luciferase to detect inhibitors of the reporter enzyme. Compounds that inhibit ATXN2 expression but is not cytotoxic were selected for confirmatory and secondary screens.
# PROTOCOL TABLE (as described by Inglese J, Shamu CE and Guy RK. 2007) SEQUENCE No. (e.g., 1, 2, 3, etc.); PARAMETER (e.g., Cells, Incubation, Reagent, etc.); VALUE; DESCRIPTION. 1; Cells; 4 uL; white, solid bottom, 1536-well Greiner assay plate. 2; Incubation; 2 hr; 37 degree C in 5% humidified CO2. 3; Compounds; 23 nL; Kalypsis pintool (Wako USA) equipped with a 1536-well pin head. 4; Incubation; 24 hr; 37 degree C in 5% humidfified CO2. 5; Reagent; 1 uL; Gly-Phe-7-Amino-4-trifluoromethylcoumarin. 6; Incubation; 30 min; 37 degree C in 5% humidfified CO2. 7; Detection; Fluorescence; Viewlux plate reader (PerkinElmer). 8; Reagent; 3 uL; SteadyGlo luciferase solution (Promega). 9; Incubation; 5 min; room temperature. 10; Detection; Luminescence; ViewLux plate reader (PerkinElmer). NOTES (numbers refer to Sequence numbers above) 1. HEK-293 cells expressing CMV-luciferase reporter (designated as SC cells) were suspended in phenol-red free DMEM and dispensed in assay plates using a Multidrop Combi dispenser (Thermo Fisher Scientific). 2. Assay plates were incubated. Evaporation was prevented by covering assay plates with metal lids containing holes to allow gas diffusion. 3. Compounds were added in a dose response manner with the final concentrations of 57, 11.4, 2.28, 0.46, 0.091, 0.018, 0.0037 uM. Vehicle-only plates, with DMSO being pin-transferred to columns 5-48, were inserted uniformly at the beginning and the end of each library to monitor and record any shifts in assay performance. 5. 125 uM Gly-Phe-7-Amino-4-trifluoromethylcoumarin (MP Biomedicals) working concentration was used at a final concentration of 25 uM. 7. To assess cell viability; the assay plates were read using the ViewLux high-throughput CCD imager (PerkinElmer), wherein single end-point fluorescence measurement was acquired (excitation 405/10; emission 540/25 nm). 8. Detection reagent SteadyGlo Luciferase (Promega) was added to the assay plate. 10. Luminescence is then measured on the ViewLux imager equipped with a clear emission filter using a 2 sec exposure. […]
# % is scaled to controls: 0 for no effect and ±100 for the full control effect; potency is read from the fitted curve at half-maximal effect.
SMILES,Potency,"activity change, negative = inhibition"
Cc1cc(C(=O)N/N=C/c2cc(Br)cc(Br)c2OC(=O)c2cccc(F)c2)n[nH]1,4.47 µM (active),
O=C(O)CCn1cc(/C=C/C(=O)c2ccc(Cl)cc2)c(-c2ccc(Br)cc2)n1,10 µM (active),
Cc1c(N=C2N=C(NC(=O)Nc3ccc(Cl)cc3)c3ccccc32)c(=O)n(-c2ccccc2)n1C,,-6.01%
CCn1c(C)cc(C(=O)COC(=O)c2ccccc2[N+](=O)[O-])c1C,22.4 µM (active),
CCN(CC)c1ccc(/C=N/NC(=O)CCC(=O)NCc2ccccc2)c(O)c1,3.16 µM (active),
Nc1ccc2c(c1)OC1(CCCC1)O2,,-27.3% [at 11.4 µM]
CCOC(=O)[C@H]1[C@H]2COc3ccc(OC)cc3[C@@H]2N2C(=O)c3cc(OC)c(OC)cc3NC(=O)[C@@]12C,,6.45% [at 11.4 µM]
O=C1N/C(=N/N=C/c2ccccc2O)SC1Cc1ccc(F)cc1 (stereo unspecified),12.6 µM (active),
CCOc1ccccc1NC(=O)N1CCC(c2nc3ccccc3[nH]2)CC1,,28.9% [at 11.4 µM]
Cc1ccc(/C=N/NC(=O)C2=NNC(c3ccccc3)(c3ccccc3)C2)c(O)c1,3.16 µM (active),
c1ccc(CNc2nc(-c3ccccn3)nc3ccccc23)cc1,4.47 µM (active),
O=C(CCCN1C(=O)/C(=C/c2ccccc2Cl)SC1=S)NNC(=O)c1ccc(Cl)cc1Cl,2.82 µM (active),
Cc1ccc(S(=O)(=O)Nc2cccc3cccnc23)c([N+](=O)[O-])c1,,80.5%
Cc1ccc(OCC(=O)N/N=C/c2cccc3cccnc23)cc1,20 µM (active),
CCCCN1C(=O)/C(=C2/Sc3ccccc3N2C)S/C1=N\c1ncn[nH]1,,5.62%
CCCCC(=O)N(C)c1c(CC)nc2c(OCc3ccc(Cl)cc3Cl)cccn12,3.55 µM (active),
CNC(=O)c1sc(N2N=C3/C(=C/c4ccccc4)CCCC3C2c2ccccc2)nc1C (stereo unspecified),7.94 µM (active),
Cc1onc(-c2c(F)cccc2Cl)c1C(=O)Nc1nnc(C(F)(F)F)s1,1.41 µM (active),
O=C(c1ccc2c(c1)OCO2)N(Cc1cccs1)C1(C(=O)NC2CCCCC2)CCCCC1,28.2 µM (active),
NC(Cc1ccc(C(F)(F)F)cc1)c1csc(Nc2nccc(C(F)(F)F)n2)n1 (stereo unspecified),,-10.1% [at 11.4 µM]
CCN(CC)S(=O)(=O)c1cccc(C(=O)N/N=C(\C)c2ccc(O)cc2O)c1,4.47 µM (active),
Cc1ccc(CN2CCC(c3cc(-c4ccc(Cl)cc4)n[nH]3)CC2)cc1,22.4 µM (active),
COc1ccccc1N1CCN(c2ccnc3cc(Cl)ccc23)CC1,10 µM (active),

SMILES,Potency,"activity change, negative = inhibition"
O=C(Nc1ccc(Cl)cc1)Nc1nc(-c2sccc2Br)cs1,,-3.64%
Oc1[nH]c2ccc(Br)cc2c1N=NC(=S)N1CCOCC1,,43.7% [at 11.4 µM]
CCCCn1c(=N)n(CCOc2ccc(C)cc2)c2ccccc21,10 µM (active),
Cc1cc2oc3cc(NCCC4CCCN4C)ccc3c(=O)c2cc1C (stereo unspecified),,108%
CCc1ccc(NC(=O)COc2ccc(/C=C(/C#N)c3nc4ccccc4[nH]3)cc2OC)cc1,3.55 µM (active),
COc1cccc(NC(=O)CSc2nc3ncc(Br)cc3[nH]2)c1,,193% [at 11.4 µM]
Oc1ccc(CN2CCC(Cc3ccccc3)CC2)c2cccnc12,,-19.8% [at 11.4 µM]
COc1cccc(CN(C)C(=O)CNC(=O)c2ccc(-c3ccccc3)cc2)c1OC,5.01 µM (active),
N=c1n(CCCOc2ccccc2Cl)c2ccccc2n1CC(N)=O,,2.57%
CCOC(=O)N(C)c1c(CC)nc2c(OCc3ccccc3C)cccn12,20 µM (active),
CN(C)CCNc1ncnc2c1sc1nc(N3CCCC3)c3c(c12)CC(C)(C)OC3,,42.2%
COc1cc(/C=C/C(=O)c2ccc(C)c([N+](=O)[O-])c2)cc(OC)c1O,,-13.8%
COc1ccccc1NCC(=O)N/N=C/c1c(O)ccc2ccccc12,3.16 µM (active),
Cc1ccc(SC2=C(Sc3ccc(C)cc3)C(=O)c3ccccc3C2=O)cc1,,68.6%
NS(=O)(=O)c1ccc(CCNc2ccn3nc(-c4cccc(C(F)(F)F)c4)cc3n2)cc1,31.6 µM (active),
CCc1ccc(-c2csc(NC(=O)C3CC(=O)N(c4ccc5c(c4)OCCO5)C3)n2)cc1 (stereo unspecified),10 µM (active),
CCOc1ccc(OCC)c(NC(=O)Nc2ccc3c(c2)N(C)C(=O)CS3)c1,22.4 µM (active),
COc1cc(Nc2ncc3c(n2)CCN(C(=O)Nc2ccc(C(C)C)cc2)C3)cc(OC)c1OC,,-3.4% [at 11.4 µM]
CC1CCCCN1C(=O)C1CCN(c2nc(-c3ccccc3)nc3c2CCC3)CC1 (stereo unspecified),22.4 µM (active),
CCN(CC)CCn1nc2c3c(cccc3c1=O)-c1ccccc1-2,8.91 µM (active),
COc1ccc(-c2c[n+]3c(n2-c2ccc(C)cc2)CCCCC3)cc1,6.31 µM (active),
CC(=O)Oc1ccc(N(C(C)=O)S(=O)(=O)c2cccs2)c2ccccc12,25.1 µM (active),
C=CCn1c(COc2ccccc2)nnc1SC(C)C(=O)N/N=C/c1cc(Cl)ccc1O (stereo unspecified),10 µM (active),
